Among the test systems are NCI-H23 lung; NCI-H226 lung; NCI-H322M lung; HOP-62 NSCLC; NCI-H460 lung; HOP-92 NSCLC; A549/ATCC NSCLC; 786-0 renal; COLO 205 colon; DU-145 prostate; K-562 leukemia; MALME-3M melanoma; MDA-MB-231 breast; RXF 393 renal; SF-268 CNS; SF-295 CNS; SF-539 CNS; M14 melanoma; NCI-H522 lung; UACC-257 melanoma.
Holding throughout (test): NCI-60 one-dose screen, 48 h (100 = growth as untreated, 0 = no growth, -100 = all killed)
Details in all cases: 10 µM unless noted

Compounds without any hit were thinned out: in the full panel of roughly 83,000, 20% have a hit.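 Testing used 96-well plates and a 48-hour single-concentration exposure. Example: -40 means 40% of the starting cells died.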 Values without a mark were called inactive. Active and inactive are the calls of the source. Rule for the calls: active = growth percent below 10; inactive = the rest.

`Cc1nn(-c2ccccc2)c2nc3c(nc12)C1=NCCN1C(c1ccc(Cl)cc1)N3` (stereo not given): the growth with NCI-H23 lung was 92.8%; in the experiment with NCI-H226 lung, 86.2%; in the experiment with NCI-H322M lung it was 77.4%; with HOP-62 NSCLC, 87.7%; in the experiment on NCI-H460 lung, 82.9%; in the experiment on HOP-92 NSCLC, 30.2%. The growth in the experiment with A549/ATCC NSCLC was 88.9%; in the experiment with 786-0 renal it was 76.6%; in the experiment with COLO 205 colon it was -82.9% (active); in the experiment on DU-145 prostate, 89.9%; in the experiment on K-562 leukemia, 5.26% (active); in the experiment with MALME-3M melanoma, 7.76% (active). Further, the growth with MDA-MB-231 breast was 66.8%; in the experiment with RXF 393 renal, 70%; with SF-268 CNS it was 84.9%; in the experiment on SF-295 CNS, 94.6%; in the experiment on SF-539 CNS, 95.1%.

On to `N#Cc1ccc(-c2ccc(-c3cccs3)o2)cc1F`, for which the growth is 76.9% in the experiment with NCI-H23 lung; 81.8% in the experiment on NCI-H226 lung; 83.3% in the experiment with NCI-H322M lung; 35.7% in the experiment with HOP-62 NSCLC; 88.1% in the experiment with NCI-H460 lung; 50.5% in the experiment with HOP-92 NSCLC. Also, the growth is 67.2% in the experiment on 786-0 renal; 86.2% in the experiment on COLO 205 colon; 88.1% in the experiment on DU-145 prostate; 83.7% in the experiment with K-562 leukemia; 86.6% with MALME-3M melanoma; 82.2% in the experiment on MDA-MB-231 breast. The growth was 77.2% with RXF 393 renal; 70.7% in the experiment with SF-268 CNS; 75.5% with SF-295 CNS; 78.1% in the experiment with SF-539 CNS; 87.7% in the experiment with M14 melanoma.

On to `COc1ccc2nc(-c3ccc(-c4noc(-c5ccc(Cl)cc5)n4)cc3)[nH]c2c1`, for which the growth in the experiment with NCI-H23 lung was 63.7%; in the experiment with NCI-H226 lung it was 93.4%; in the experiment with NCI-H322M lung, 67.5%; in the experiment with HOP-62 NSCLC it was 97.4%; in the experiment with NCI-H460 lung it was 79.1%; in the experiment on NCI-H522 lung, 88.6%. For the same compound, the growth in the experiment with A549/ATCC NSCLC is 72.8%; with 786-0 renal it was 98.5%; in the experiment with COLO 205 colon, 67.8%; in the experiment with DU-145 prostate, 48%; in the experiment on K-562 leukemia, 45.1%; in the experiment with MALME-3M melanoma, 37.1%. In addition, the growth was 75.6% in the experiment with MDA-MB-231 breast; 103% with RXF 393 renal; 63.4% in the experiment with SF-268 CNS; 87.5% with SF-295 CNS; 77.2% with SF-539 CNS; 74.5% in the experiment on UACC-257 melanoma.

Take `O=[N+]([O-])c1ccc(N=Nc2c(NNc3ccc([N+](=O)[O-])cn3)cc(S(=O)(=O)O)c3ccccc23)nc1`: the growth in the experiment on NCI-H23 lung is 81.2%; in the experiment on NCI-H226 lung it was 95.8%; in the experiment with NCI-H322M lung, 60.8%; in the experiment with HOP-62 NSCLC, 85.5%; in the experiment with NCI-H460 lung, 63.7%; with NCI-H522 lung, 84.9%. Further, the growth in the experiment with A549/ATCC NSCLC was 89.2%; in the experiment with 786-0 renal it was 109%; in the experiment on COLO 205 colon it was 106%; in the experiment with DU-145 prostate it was 74.9%; with K-562 leukemia, 94.3%; in the experiment on MALME-3M melanoma, 129%. In addition, the growth with MDA-MB-231 breast was 57%; in the experiment on RXF 393 renal, 120%; in the experiment with SF-268 CNS it was 63.9%; with SF-295 CNS, 114%; in the experiment with SF-539 CNS, 89.3%; in the experiment on UACC-257 melanoma, 101%. Also, the growth with M14 melanoma was 60.6%.

In the case of `O=C1N(Cc2ccccc2Cl)c2ccccc2C12NN=C(c1ccccc1)S2` (stereo not given), the growth with NCI-H23 lung was 54.8%; with NCI-H226 lung it was 67.5%; with NCI-H322M lung, 56.5%; in the experiment with HOP-62 NSCLC, 61.2%; in the experiment with NCI-H460 lung, 17.5%; in the experiment on NCI-H522 lung it was 75.6%. For the same compound, the growth was 53.4% in the experiment with A549/ATCC NSCLC; 73.7% with 786-0 renal; 100% with COLO 205 colon; 61.9% with DU-145 prostate; 43.1% in the experiment on K-562 leukemia; 82.8% in the experiment on MALME-3M melanoma. Moreover, the growth with MDA-MB-231 breast was 72.8%; in the experiment with RXF 393 renal it was 75.1%; in the experiment on SF-268 CNS, 51.7%; in the experiment on SF-295 CNS, 41%; with SF-539 CNS, 66.3%; in the experiment with UACC-257 melanoma, 87.6%. The growth in the experiment with M14 melanoma was 58.3%.

In the case of `COc1ccc(NC(=O)Cn2c(=O)sc3c(-c4ccc(Cl)cc4)cc(-c4ccc(Cl)cc4)nc32)cc1`, the growth with NCI-H23 lung is 91%; in the experiment with NCI-H226 lung it was 108%; in the experiment with NCI-H322M lung, 95.1%; in the experiment with HOP-62 NSCLC, 97.8%; in the experiment on NCI-H460 lung, 102%; in the experiment on NCI-H522 lung, 70%. The growth in the experiment with A549/ATCC NSCLC was 96.7%; with 786-0 renal, 88.7%; with COLO 205 colon, 100%; with DU-145 prostate, 96.7%; in the experiment with K-562 leukemia, 85.1%; in the experiment on MALME-3M melanoma, 112%. Besides, the growth in the experiment with MDA-MB-231 breast was 110%; with RXF 393 renal, 110%; in the experiment with SF-268 CNS it was 93.1%; with SF-295 CNS it was 95.8%; with SF-539 CNS, 98%; in the experiment on UACC-257 melanoma, 115%.

`CNC1=C([N+](=O)[O-])C(c2ccccc2O)C(C#N)=C(c2cccs2)O1` (stereo not given): the growth is 99.1% in the experiment on NCI-H23 lung; 97.5% with NCI-H226 lung; 98.6% with NCI-H322M lung; 88% in the experiment on HOP-62 NSCLC; 105% in the experiment on NCI-H460 lung; 7.12% (active) with NCI-H522 lung. Further, the growth with A549/ATCC NSCLC was 99.7%; in the experiment with 786-0 renal it was 93.2%; in the experiment with COLO 205 colon it was 101%; in the experiment on DU-145 prostate it was 103%; in the experiment on K-562 leukemia, 63.8%; in the experiment with MALME-3M melanoma it was 52.8%. Moreover, the growth in the experiment with MDA-MB-231 breast is 93.8%; in the experiment on RXF 393 renal, 89.7%; in the experiment on SF-268 CNS, 96.3%; with SF-295 CNS, 102%; in the experiment on SF-539 CNS it was 95.6%; in the experiment on UACC-257 melanoma, 78.3%.

For the compound `CC(=O)Oc1ccccc1C(=O)Nc1ncc([N+](=O)[O-])s1`, the growth is 6.3% (active) in the experiment with NCI-H23 lung; 63.5% with NCI-H226 lung; 10.8% in the experiment with NCI-H322M lung; 67.1% with HOP-62 NSCLC; 13.4% with NCI-H460 lung; -15.9% (active) with NCI-H522 lung. The growth was 51.2% in the experiment on A549/ATCC NSCLC; -11.4% (active) in the experiment on 786-0 renal; 93.2% with COLO 205 colon; 32.1% in the experiment with DU-145 prostate; -8.68% (active) in the experiment with K-562 leukemia; -10.6% (active) in the experiment with MALME-3M melanoma. The growth was 26.9% in the experiment on MDA-MB-231 breast; 54.5% with RXF 393 renal; 18.7% in the experiment with SF-268 CNS; 9.28% (active) in the experiment with SF-295 CNS; 39.5% in the experiment with SF-539 CNS; 39.2% with UACC-257 melanoma. The growth in the experiment with M14 melanoma is 14.6%.

Values taken from PubChem BioAssay (NCI).
